Screens: PubChem, National Center for Advancing Translational Sciences (NCATS)
Pol kappa inh – qHTS for Inhibitors of Polymerase Kappa; Potency, µM (doses to about 107 µM), hits mostly inhibitors; hit rate 0.53% among 400,000; purified Pol kappa, fluorescent DNA synthesis assay, 10 min; AID 588579, 2011; DNA polymerase kappa (Homo sapiens), Q9UBT6
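Kinetic fluorescence screen: compound preincubated 15 min RT with 10 nM enzyme; 50 nM substrate (final) initiates; reads at 0/10 min.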
Pol eta inh – qHTS for Inhibitors of Polymerase Eta | Potency, µM (titrated, usually from 114 µM), hits mostly inhibitors | hit rate 1.2% among 390,000 | DNA polymerase eta (Homo sapiens), Q9Y253 | recombinant Pol eta, fluorescent DNA replication assay
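Fluorescent replication assay: 50 nM final substrate added after a 15 min room-temperature compound preincubation with 10 nM enzyme. Signal taken at 0 min and again at 10 min.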
FEN1 inh – qHTS Assay for the Inhibitors of Human Flap endonuclease 1 (FEN1); P39748; Recombinant FEN1 flap cleavage, fluorescence, 15 min; Potency, µM (series often up to 114 µM), most hits filed as inhibitors; hit rate 0.35% among 390,000; further: nearly all actives have a fitted effect of over 65% in size
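Concentration–response screening of FEN1 (10 nM): 15 min compound preincubation at room temperature, reaction started with 50 nM substrate and read at 0 and 15 min. Corrected, normalized data were fitted by a four-parameter Hill equation.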
Pol iota inh – qHTS for Inhibitors of Polymerase Iota; DNA polymerase iota (Homo sapiens), Q9UNA4; Pol iota fluorescent replication assay, 10 min; Potency, µM (doses to about 115 µM), actives largely listed as inhibitors; hit rate 1% among 390,000; AID 588590, 2011
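Fluorescent replication assay read twice, at 0 min and 10 min after adding 50 nM (final) substrate. Enzyme (10 nM) and compounds were first incubated 15 min at room temperature; enzyme-free buffer wells were negative controls.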
WRN inhibitor – qHTS for Inhibitors of WRN Helicase; WRN helicase unwinding, fluorescent forked duplex, kinetic; AID 651768, 2012; Potency, µM (top dose mostly 114 µM), most hits filed as inhibitors; hit rate 0.46% among 360,000; further: nearly all actives have a fitted effect of over 55% in size
Target sequence (Q14191 whole entry, looked up): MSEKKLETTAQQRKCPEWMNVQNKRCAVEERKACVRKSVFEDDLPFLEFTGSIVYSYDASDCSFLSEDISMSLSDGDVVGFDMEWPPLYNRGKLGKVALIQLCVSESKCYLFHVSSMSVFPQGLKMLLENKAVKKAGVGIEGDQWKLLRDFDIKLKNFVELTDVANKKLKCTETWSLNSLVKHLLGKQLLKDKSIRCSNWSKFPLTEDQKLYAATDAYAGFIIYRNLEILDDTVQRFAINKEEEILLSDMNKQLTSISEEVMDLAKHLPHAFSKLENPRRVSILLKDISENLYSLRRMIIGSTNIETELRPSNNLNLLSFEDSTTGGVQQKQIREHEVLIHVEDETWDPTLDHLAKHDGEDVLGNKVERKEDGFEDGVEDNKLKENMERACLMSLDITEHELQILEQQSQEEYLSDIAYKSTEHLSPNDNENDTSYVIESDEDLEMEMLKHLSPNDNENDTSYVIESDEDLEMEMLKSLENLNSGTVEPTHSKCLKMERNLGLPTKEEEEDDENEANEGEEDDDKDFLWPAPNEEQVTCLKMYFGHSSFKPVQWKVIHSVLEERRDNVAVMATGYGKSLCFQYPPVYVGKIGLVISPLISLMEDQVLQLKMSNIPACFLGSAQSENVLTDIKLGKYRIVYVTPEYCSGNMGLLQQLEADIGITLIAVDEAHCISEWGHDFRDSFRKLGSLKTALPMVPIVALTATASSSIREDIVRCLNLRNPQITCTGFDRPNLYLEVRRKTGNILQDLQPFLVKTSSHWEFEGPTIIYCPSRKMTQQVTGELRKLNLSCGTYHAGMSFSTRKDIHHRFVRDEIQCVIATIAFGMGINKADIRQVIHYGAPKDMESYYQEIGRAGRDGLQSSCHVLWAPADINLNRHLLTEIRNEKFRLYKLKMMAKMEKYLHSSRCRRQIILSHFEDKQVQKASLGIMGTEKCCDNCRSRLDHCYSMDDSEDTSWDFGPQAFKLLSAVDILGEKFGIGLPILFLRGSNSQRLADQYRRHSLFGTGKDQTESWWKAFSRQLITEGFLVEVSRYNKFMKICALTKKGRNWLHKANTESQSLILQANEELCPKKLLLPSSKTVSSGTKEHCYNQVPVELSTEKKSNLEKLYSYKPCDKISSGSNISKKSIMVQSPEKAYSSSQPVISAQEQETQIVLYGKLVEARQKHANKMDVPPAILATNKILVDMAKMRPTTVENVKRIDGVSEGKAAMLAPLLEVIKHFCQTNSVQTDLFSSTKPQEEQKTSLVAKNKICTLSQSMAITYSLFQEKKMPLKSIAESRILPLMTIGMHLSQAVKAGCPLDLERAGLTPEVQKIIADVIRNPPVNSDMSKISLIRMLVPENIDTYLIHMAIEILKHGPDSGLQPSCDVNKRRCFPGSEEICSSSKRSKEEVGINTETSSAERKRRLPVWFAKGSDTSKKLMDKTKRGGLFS
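Kinetic red-fluorescence monitoring (525/598 nm) tracks WRN helicase activity after 100 nM fluorophore-quencher forked duplex and 2 mM ATP are added to 20 nM enzyme pretreated 15 min at room temperature with compound.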
POLB inh – qHTS Assay for Inhibitors of DNA Polymerase Beta. P06746. Pol beta primer extension/strand displacement, fluorescence kinetic. Potency, µM (series often up to 114 µM), usual class: inhibitors. hit rate 1.3% among 340,000. AID 485314, 2010
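Pol beta (10 nM) was preincubated with compound for 15 min at room temperature. The reaction was then started with 50 nM substrate and read immediately and after a further 10 min at room temperature.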
Of the large screens only hits and unclear results are named; the others gave an inactive call; ! = not active in a repeat. An excerpt weighted towards active compounds, which were near 2.4% of everything screened. The call rests on the fitted dose curve; in most records, active means well fitted curve in the direction sought with a large enough effect; inconclusive means small, poorly fitted or top-dose-only effect, or another doubt; inactive means no such curve, though single readings can be large; an effect the other way counts as inactive or inconclusive.

c1ccc(-c2ccccc2OCCOCCN2CCOCC2)cc1	POLB inh 50µM
CCS(=O)(=O)N1CCc2cc(C(=O)N3CCN(c4cccc(C(F)(F)F)c4)CC3)ccc21	none (no result: WRN inhibitor)
O=C(O)/C(=C\c1ccccc1Cl)c1ccc(S(=O)(=O)N2CCCCC2)s1	Pol eta inh 50µM, Pol iota inh inconclusive, POLB inh inconclusive
COc1cc(C2OCC3C(c4ccc(OC5OC(CO)C(O)C(O)C5O)c(OC)c4)OCC23)ccc1O (configuration not stated)	Pol kappa inh inconclusive, Pol eta inh inconclusive, Pol iota inh 71µM, POLB inh inconclusive
Cc1cc(C(=O)CCl)c(C)n1Cc1ccco1	Pol eta inh inconclusive, Pol iota inh inconclusive, POLB inh inconclusive
O=C(NCc1ccco1)C1Cc2ccccc2CN1S(=O)(=O)c1ccccc1F (configuration not stated)	Pol kappa inh inconclusive, Pol eta inh 10µM, Pol iota inh 13µM, WRN inhibitor inconclusive (no result: POLB inh)
Cc1cc(C)c(S(=O)(=O)ON2C(=O)c3ccccc3C2=O)cc1C	WRN inhibitor 35µM
N#Cc1c(-c2ccccc2)cc(-c2ccco2)c(C#N)c1N	POLB inh 40µM (no result: Pol kappa inh, Pol eta inh, FEN1 inh, Pol iota inh, WRN inhibitor)
O=C(CSc1ncnc2c1oc1ccccc12)NCc1ccco1	Pol iota inh inconclusive, POLB inh 32µM
O=[N+]([O-])c1ccc(O)c(C=Nc2ccc3c(c2)OCO3)c1	none
CCOC(=O)C1=C(C)NC2=C(C(=O)C(C(=O)OCC)C(c3ccco3)C2)C1c1ccccc1C (configuration not stated)	Pol iota inh inconclusive (no result: Pol eta inh, WRN inhibitor, POLB inh)
CCN1C(=O)/C(=C\c2ccc(-c3cccc(C(=O)OC)c3)o2)SC1=Nc1ccc(C(=O)O)cc1	none (no result: Pol kappa inh, Pol eta inh, FEN1 inh, Pol iota inh, WRN inhibitor)
CNCc1ccccc1Sc1cc(O)ccc1O	FEN1 inh inconclusive, Pol iota inh inconclusive, WRN inhibitor 31.6µM
COc1cc2nc(N(C)C)nc(NC3CCN(C)CC3)c2cc1OC	Pol kappa inh inconclusive, FEN1 inh 28.2µM, Pol iota inh 25.1µM (no result: Pol eta inh, WRN inhibitor, POLB inh)
O=C(Nc1cccc(Cl)c1)c1ccc2nc(Cc3ccccc3)oc2c1	none (no result: WRN inhibitor)
O=C(COC(=O)c1ccc(S(=O)(=O)N2CCCCC2)cc1)NCc1ccco1	Pol kappa inh inconclusive, Pol eta inh inconclusive, Pol iota inh inconclusive, POLB inh 40µM
CC(C)NC(=O)CC(=O)N/N=C/c1cccs1	POLB inh 14µM
CC(=O)N1CCCc2cc(S(=O)(=O)NCc3ccc(OC(C)C)cc3)ccc21	none (no result: WRN inhibitor)
O=C(CCN1CCCCCC1)c1ccccc1	none
O=C(CC1SC(=O)N(c2ccccc2)C1=O)Nc1ccccc1 (configuration not stated)	Pol iota inh inconclusive, WRN inhibitor 40µM
CC1(C)c2ccccc2N2CC(=O)N(CC(N)=O)C21C (configuration not stated)	Pol kappa inh 45µM, Pol eta inh inconclusive, FEN1 inh 79µM, Pol iota inh inconclusive, WRN inhibitor 56µM, POLB inh 45µM
CN(/C=C/C(=C\C=[N+](C)c1ccccc1)OCCCS(=O)(=O)[O-])c1ccccc1	Pol kappa inh inconclusive, Pol iota inh inconclusive, POLB inh 50µM
N#CCCN(Cc1ccccc1)C(=O)c1cccs1	POLB inh 0.16µM
CCOC(=O)N1CCN([N+]([O-])=NOc2cc(O/N=[N+](\[O-])N(CC)CC)c([N+](=O)[O-])cc2[N+](=O)[O-])CC1	FEN1 inh inconclusive (no result: Pol eta inh, WRN inhibitor, POLB inh)
CNC(=S)N/N=C/c1ccc(-c2ccc(Cl)c([N+](=O)[O-])c2)o1	WRN inhibitor inconclusive, POLB inh 8.9µM
O=c1c(-c2cc(O)c(O)c(O)c2)coc2cc(O)c(O)c(O)c12	Pol kappa inh 0.4µM (no result: Pol eta inh, FEN1 inh, Pol iota inh, WRN inhibitor, POLB inh)
COc1ccc(O)c(C2(O)C(=O)c3ccccc3C2=O)c1	none
CCc1ccc2c(c1)cc(CN(C(=S)Nc1cccc(C)c1)C1CC1)c1nnnn12	Pol iota inh 100µM
COc1ccc(NC(=O)c2ccco2)cc1NC(=O)COc1ccc(C)cc1C	Pol eta inh inconclusive, POLB inh inconclusive (no result: WRN inhibitor)
COc1ccc(-c2cccc(C3C4C=CCCC4(C)C(=O)N3Cc3ccccc3)c2)cc1 (configuration not stated)	none (no result: Pol eta inh, WRN inhibitor, POLB inh)
COc1ccc(S(=O)(=O)c2cnc3ccc(Cl)cc3c2N2CCCCC2C)cc1 (configuration not stated)	none (no result: WRN inhibitor)
N#Cc1c(-c2cccnc2)c2c([nH]c1=S)CCCC2	Pol iota inh inconclusive
N/C(=N\N=C\c1ccnc2ccccc12)SC1CC(=O)N(c2ccc(Br)cc2)C1=O (configuration not stated)	Pol eta inh 25µM, POLB inh inconclusive
O=C(N/N=C/c1ccc2c(c1)OCO2)c1cc(-c2ccco2)nc2ccccc12	Pol kappa inh inconclusive, Pol eta inh inconclusive, Pol iota inh 3.2µM (no result: POLB inh)
O=C(Nc1cc(C(=O)Nc2ccc(S(=O)(=O)O)cc2S(=O)(=O)O)cc(C(=O)Nc2ccc(S(=O)(=O)O)cc2S(=O)(=O)O)c1)Nc1cc(C(=O)Nc2ccc(S(=O)(=O)O)cc2S(=O)(=O)O)cc(C(=O)Nc2ccc(S(=O)(=O)O)cc2S(=O)(=O)O)c1	Pol kappa inh 0.18µM!, Pol eta inh 0.1µM, Pol iota inh 1.3µM, POLB inh 0.22µM (no result: WRN inhibitor)
CNc1ccc(/C=C2\C=Cc3ccccc32)cc1OC	none (no result: Pol eta inh, WRN inhibitor, POLB inh)
Cc1ccc(NC(=O)CN(C)C(=O)CCC(=O)c2cccs2)cc1	Pol eta inh inconclusive, Pol iota inh inconclusive, POLB inh 18µM
O=c1c(Cl)c(N/N=C/c2ccc(Cl)cc2)cnn1-c1ccccc1	Pol kappa inh inconclusive, Pol eta inh inconclusive, FEN1 inh inconclusive, Pol iota inh 28µM, WRN inhibitor inconclusive, POLB inh 18µM
O=S(=O)(c1ccccc1)c1nnn2c1nc(NCc1ccccc1)c1sccc12	none (no result: WRN inhibitor)
O=C(CN1C(=O)COc2ccc(S(=O)(=O)N3CCOCC3)cc21)NCc1ccc(Cl)cc1	none (no result: WRN inhibitor)
Cc1ccc(S(=O)(=O)N2CC=C(c3c(C)n(CC(=O)N4CCCC4)c4ccccc34)CC2)cc1C	Pol iota inh 79µM (no result: WRN inhibitor)
Cc1ccc(C2=NOC(=O)/C2=C\c2ccc(C)o2)cc1	Pol eta inh 79µM, FEN1 inh inconclusive, Pol iota inh inconclusive, WRN inhibitor inconclusive
O=C(Cn1ncc(Cl)c(Cl)c1=O)N1CCOCC1	none
COc1ccc(/C=N/NC(=O)c2ccc(Br)cc2)cc1Cn1cc(Cl)cn1	Pol eta inh inconclusive, Pol iota inh 50µM, WRN inhibitor inconclusive, POLB inh inconclusive
CC1=C(/C=C/C(C)=C/C=C/C(C)=C\CO)C(C)(C)CCC1	none (no result: Pol eta inh, FEN1 inh, Pol iota inh, WRN inhibitor, POLB inh)
CC1=NOC(=O)/C1=C\c1ccc(-c2cc(Cl)ccc2Cl)o1	WRN inhibitor inconclusive
